# PAFAH1B2 inh: PAFAH1B2 (human) inhibition | AID 492953 | recombinant PAFAH1B2, FP-rhodamine activity probe, fluorescence polarization | inhibition, % at 3.39 µM | actives 1.2% (n = 340,000) | P68402;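 active means inhibition above the mean of all tested compounds plus 3 SD, cut at about 24% in these data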;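 further: 0% = enzyme with DMSO and 100% = wells lacking PAFAH1B2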
# Target sequence (P68402 whole entry, looked up): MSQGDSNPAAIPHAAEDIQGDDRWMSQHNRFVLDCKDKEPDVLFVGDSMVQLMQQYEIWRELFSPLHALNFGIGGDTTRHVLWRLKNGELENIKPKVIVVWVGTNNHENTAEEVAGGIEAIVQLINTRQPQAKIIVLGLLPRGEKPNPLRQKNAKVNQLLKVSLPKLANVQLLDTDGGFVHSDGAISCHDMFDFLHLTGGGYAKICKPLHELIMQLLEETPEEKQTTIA
# PP1 counter: counter-screen for PP5 inhibitors: inhibitors of human PP1-alpha; actives 0.9% (n = 320,000); AID 2235; P62136; purified PP1alpha, OMFP fluorescence; inhibition, % at 6.7 µM;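 active means inhibition above the mean inhibition of all tested compounds plus 3 SD, computed separately for each screening campaign, cut at about 15% in these data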
# PAFAH1B3 FP inh: PAFAH1B3 (human) inhibition | Q15102 | recombinant PAFAH1B3, FP-rhodamine probe, fluorescence polarization | inhibition, % at 3.39 µM | actives 0.28% (n = 340,000) | AID 492972;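 active means inhibition above the screen-wide average of all tested compounds plus 3 SD, cut at about 25% in these data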;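 further: 0% = enzyme with DMSO only and 100% = wells lacking PAFAH1B3 protein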
# PP5 primary: PP5 (human) phosphatase inhibition. purified PP5c, OMFP substrate fluorescence. inhibition, % at 6.7 µM. actives 0.18% (n = 320,000);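 active means inhibition above the campaign's mean inhibition across all tested compounds plus 3 SD, cut at about 9.5% in these data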;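 further: 0% = DMSO only and 100% = 100 µM cantharidin control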
# PAFAH2 inh: inhibitors of human PAFAH2; AID 492956; recombinant PAFAH2, FP-rhodamine activity probe, fluorescence polarization; actives 0.99% (n = 340,000); inhibition, % at 3.39 µM;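 active means inhibition above the mean over all tested compounds plus 3 SD, cut at about 30% in these data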;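 further: inhibitors block probe labeling of enzyme so polarization drops; 0% = enzyme with DMSO and 100% = wells lacking PAFAH2 protein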
# pPAFAH inh: inhibitors of human plasma PAF acetylhydrolase (pPAFAH); actives 1.5% (n = 330,000); recombinant pPAFAH, FP-rhodamine probe fluorescence polarization; inhibition, % at 3.39 µM;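 active means inhibition above the mean inhibition across the screen plus 3 SD, cut at about 25% in these data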;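 further: inhibitors block binding of the rhodamine activity-based probe so polarization drops; 0% = enzyme with DMSO and 100% = wells lacking pPAFAH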
# Target sequence (Q13093 whole entry, looked up): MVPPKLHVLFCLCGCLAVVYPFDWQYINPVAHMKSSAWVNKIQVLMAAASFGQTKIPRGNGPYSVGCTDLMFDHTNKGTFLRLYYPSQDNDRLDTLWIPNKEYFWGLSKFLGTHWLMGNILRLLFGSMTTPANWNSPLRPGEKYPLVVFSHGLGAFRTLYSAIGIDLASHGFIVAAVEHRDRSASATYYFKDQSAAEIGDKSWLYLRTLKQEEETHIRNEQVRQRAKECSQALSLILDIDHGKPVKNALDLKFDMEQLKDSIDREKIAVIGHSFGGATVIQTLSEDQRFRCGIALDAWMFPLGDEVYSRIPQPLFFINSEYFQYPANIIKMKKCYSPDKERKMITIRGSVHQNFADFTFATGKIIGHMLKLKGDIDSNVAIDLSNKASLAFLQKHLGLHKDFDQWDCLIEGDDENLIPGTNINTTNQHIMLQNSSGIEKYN
# Starred values were filed as active, the others as inactive; . = no result shown. Rows were chosen to be rich in hits. Some 3.4% of all compounds tested hit in one or more screens of this group.
SMILES,PAFAH1B2 inh,PP1 counter,PAFAH1B3 FP inh,PP5 primary,PAFAH2 inh,pPAFAH inh
CC(C)Oc1ccc(/C=C(/NC(=O)c2ccccc2)C(=O)NCCC(=O)O)cc1,4.3,-0.5,5.8,-1.9,-2.0,-0.5
COc1ccccc1[C@H]1C(c2ccc(F)cc2)=NN(c2ccccc2)[C@@H]1CO,4.5,.,9.9,.,3.0,8.6
O=C(O)C1C2C=CC3(CN(c4cccc(C(F)(F)F)c4)C(=O)C13)O2 (stereo not drawn),25.3*,-2.7,5.7,1.6,1.4,2.0
OCC1(CCOc2ccccc2)CCN(CC2=Cc3cc(Cl)ccc3OC2)CC1,-2.4,3.9,-1.0,-1.0,-3.0,5.0
O=C(COC(=O)C12CC3CC(CC(C3)C1)C2)NNC(=O)c1ccccc1,40.0*,.,6.2,.,2.9,1.4
COc1ccc(OC)c(-n2c(N)c(C(=O)NCC3CCCO3)c3nc4ccccc4nc32)c1 (stereo not drawn),7.3,.,5.4,.,4.8,.
Cc1nc2c(C(=O)NCCC(C)C)c[nH]n2c(=O)c1Cc1ccccc1F,5.6,15.5*,19.3,4.2,6.1,30.8*
Cc1nn(CC(C)C(=O)N2CCN(S(=O)(=O)c3ccc(Cl)cc3)CC2)c(C)c1C (stereo not drawn),25.8*,-1.4,-1.6,0.2,3.2,-4.6
O=C(NCC1COc2ccccc2O1)C1CCN(S(=O)(=O)c2ccc(Cl)cc2)CC1 (stereo not drawn),29.1*,-0.1,1.6,0.9,-3.7,4.3
CCCCCCCCN1[C@@H](CC(=O)O)c2ccc(C(F)(F)F)cc2S1(=O)=O,30.6*,1.6,1.1,2.2,14.1,10.7
COc1ccc(NS(=O)(=O)c2cccc(C(=O)NN=Cc3ccc(OC)c(O)c3)c2)cc1,13.2,.,15.4,.,2.3,32.0*
COc1ccc(NS(=O)(=O)c2cccc(C(=O)NCC(c3ccc(OC)cc3)N3CCOCC3)c2)cc1 (stereo not drawn),-0.6,0.6,6.4,0.0,-3.1,32.0*
COc1ccccc1Cc1noc(-c2cc(Cl)ccc2OC)n1,5.5,-2.0,7.8,1.1,11.3,29.0*
O=C(O)c1cc(S(=O)(=O)Nc2ccc(N3CCCCC3)cc2)ccc1Cl,8.7,-1.5,6.0,0.7,12.0,13.5
COC(=O)c1ccc(CC(=O)c2c(C)cc(O)cc2O)o1,-7.0,3.1,7.4,-2.5,-3.3,34.1*
CCCNC(=O)COc1ccc(S(=O)(=O)Nc2ccc(C)cc2)cc1,6.9,1.6,-0.4,1.8,-5.1,30.2*
Cc1ccc(S(=O)(=O)Nc2ccc3c(c2)nc(CCN2CCN(c4ccccn4)CC2)n3C)cc1,11.8,-1.7,0.7,0.0,-4.7,2.0
O=C(O)c1ccc(N/N=C/c2ccc(OC(=O)c3ccccc3Cl)cc2)cc1,-0.8,1.6,9.6,2.5,16.3,26.9*
CN(C)S(=O)(=O)N1CCN(c2ccc([N+](=O)[O-])c(NC3CC3)c2)CC1,8.3,-6.7,9.8,-1.8,-6.1,-0.2
COc1ccc(NS(=O)(=O)c2ccc(N3CCCC3)c(NC(=S)Nc3cccc(S(=O)(=O)N(C)C)c3)c2)cc1,.,4.1,.,2.5,.,33.0*
COc1ccc([C@@H]2C[C@H]3CN(Cc4ccccc4OC)C(=O)[C@]34CCCN24)cc1C,-0.6,1.1,3.6,0.1,0.3,2.1
O=C(Nc1ccc([N+](=O)[O-])cc1)c1ccc(S(=O)(=O)N2CCCC2)cc1,3.0,-2.0,7.9,4.2,-3.8,2.8
NS(=O)(=O)c1ccc(NNC(=O)c2ccccc2)cc1,.,-5.4,.,-0.5,.,-4.3
O=C(c1cc(-c2ccc(F)cc2)on1)N1CCCc2ccccc21,1.1,15.9*,1.9,1.9,0.7,-2.8
CCCC(=O)N1CCN(c2ccc(NC(=O)c3cc4ccccc4o3)cc2)CC1,2.9,3.4,2.9,2.4,11.2,3.8
SMILES,PAFAH1B2 inh,PP1 counter,PAFAH1B3 FP inh,PP5 primary,PAFAH2 inh,pPAFAH inh
Cc1cc([N+](=O)[O-])nn1Cc1ccc(C(=O)N/N=C/c2ccc(O)cc2O)cc1,4.7,16.4*,14.8,-3.4,-13.1,28.6*
O=C(CSc1nnc(-c2ccc(F)cc2)c2ccccc12)Nc1ccccc1,3.3,14.7,9.5,5.0,-2.8,1.8
Cc1ccc([C@@H]2CC=C(C(=O)O)CN2S(=O)(=O)c2ccc(C)cc2)cc1,28.6*,0.5,13.9,0.0,-3.0,4.9
Cc1cc(NS(=O)(=O)c2ccccc2)ccc1NS(=O)(=O)c1ccccc1,28.3*,.,4.8,.,11.9,.
CCOC(=O)C1CCN(C(=O)c2ccc3nc(-c4ccc(OC)cc4)c(-c4ccc(OC)cc4)nc3c2)CC1,-2.4,2.5,3.5,-0.1,1.5,5.1
Cn1nccc1C(=O)Nc1ccccc1C(=O)O,0.2,3.1,8.4,2.0,2.7,-1.6
Cc1ccc(C)c(Cn2nnc3c(=O)[nH]c(C4CCN(S(=O)(=O)c5ccc(S(=O)(=O)N(C)C)cc5)CC4)nc32)c1,-5.7,6.0,-12.8,4.8,2.2,-2.4
CCN(CC(=O)NCc1cccs1)S(=O)(=O)c1ccc([N+](=O)[O-])cc1,3.9,-7.7,4.7,0.3,-2.6,7.7
O=[N+]([O-])c1ccc(O)c(/C=N/Nc2nc3ccccc3[nH]2)c1,35.3*,13.4,16.2,-0.2,-0.5,11.6
C/C(=N\O)C1/C(=N/O)CC2C1C2(C)C (stereo not drawn),33.7*,-2.5,-2.9,-1.7,8.6,2.5
O=[N+]([O-])c1cccc(N/N=C/c2cc([N+](=O)[O-])ccc2O)c1,-0.6,11.6,8.5,-0.9,39.5*,27.7*
Nc1c(C(=O)NC2CCCC2)c2nc3ccccc3nc2n1N,2.6,-2.8,0.3,2.8,-0.7,24.7*
O=C(Nc1ccc(N2CCN(Cc3ccccc3)CC2)cc1)c1ccco1,0.7,3.5,6.2,1.5,6.2,0.5
COc1ccccc1CNS(=O)(=O)c1ccc2c(c1)oc(=O)n2C,-2.3,0.7,1.3,1.2,-1.6,0.8
C#CCOCCOCCOCCNc1nc(N2CCN(C(=O)[C@H](Cc3cc4ccccc4[nH]3)n3cc([C@@H](N)C(C)CC)nn3)CC2)nc(N2CCN(C(=O)[C@H](CCCCN)n3cc([C@@H](N)CC(C)C)nn3)CC2)n1 (stereo partly drawn),.,15.9*,.,1.6,.,0.3
O=[N+]([O-])c1ccc(O)c(/C=N/NC(=S)Nc2ccc(Cl)cc2Cl)c1,42.0*,0.6,23.3,-0.9,45.4*,18.5
COc1ccc(C2C(C(=O)N3CCOCC3)CCC(=O)N2c2ccc(OC)cc2)cc1 (stereo not drawn),3.0,-2.9,3.0,-1.5,-2.0,0.2
O=C(CCN1C(=O)c2ccccc2C1=O)OCN1C(=O)c2ccccc2C1=O,6.5,-2.2,-0.1,-1.9,-6.2,3.2
CCOc1ccc(OCCC(=O)OCC(=O)NCc2ccccc2)cc1,-1.2,1.3,-3.0,1.8,-5.6,31.8*
O=C(OCc1c(Cl)cccc1Cl)c1cccnc1,0.7,4.3,1.9,1.0,6.7,33.1*
